The values that follow come from PubChem BioAssay.

For experiment [1], the system named is Human papillomavirus type 1a protein E7 (residues 44-93). The experiment is described as follows: HPV1a E7 fragment binders on microarrays, primary screen, biochemical, small-molecule microarray, residues 44-93, 635 nm fluorescence (AID 1108).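 Also: E7 fragment applied at 1 µg/mL in TBST for 1 h at 4 C; score combines spot fluorescence with its signal to noise ratio.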 As to conditions: small-molecule microarray binding, fluorescence 635 nm; higher = more signal.
The nature of experiment [2]: modulators of HCV replicon luciferase signal, primary screen, HCV replication inhibitor project, Huh7 cells, luciferase reporter (AID 1109).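 Also: huh7 hepatoma cells harbouring a luciferase neomycin HCV replicon reporter; luciferase luminescence as measure of HCV replicon replication; test concentration not given here.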 As to conditions: 48 h, higher = more signal. (Replicon systems follow genome replication, usually without infectious particles.)
Experiment [3] concerns the target Left-right determination factor 2 (Homo sapiens) (UniProt O00292). The experiment is described as follows: LEFTY2 binders on small-molecule microarrays, primary screen, biochemical, small-molecule microarray, 635 nm fluorescence scan (AID 1110). As to conditions: LEFTY2 binding, higher = more signal.
In experiment [4] the target is Calmodulin-1 (Homo sapiens) (UniProt P0DP23). The experiment is described as follows: CALM1 binders on microarrays, EGTA buffer, profiling panel, biochemical, small-molecule microarray, Cy5-labelled CALM1 (AID 1111).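 Also: labelled calmodulin applied in Tris saline Tween buffer holding calcium plus EGTA and DTT.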 As to conditions: Cy5-CALM1 binding fluorescence, higher = more signal.
Experiment [5] shares this target. Nature of the experiment: calcium-bound CALM1 binders on microarrays, profiling panel, artefact control for SMM control-protein annotation, biochemical, small-molecule microarray, Cy5-labelled CALM1, plus calcium (AID 1112).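 Also: score merges spot fluorescence with signal to noise from triplicate slides.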 Particulars: Cy5-CALM1 binding fluorescence, higher = more signal.
A short description of experiment [6]: small-molecule microarray binders of probe aWnt5a, primary screen, biochemical, biotinylated probe, 635/667 nm fluorescence (AID 1113).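 Also: score merges 667 nm fluorescence intensity with signal-to-noise per printed feature.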 As to conditions: higher = more signal.
Experiment [7] in a line: small-molecule microarray binders of probe aShh, primary screen, biochemical, biotinylated probe, 635/667 nm fluorescence (AID 1114).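 Also: probe is biotin-labelled aShh protein from a stem cell growth factor screen; measures binding of labelled protein to compounds printed on the slide; score merges feature fluorescence at 667 nm with signal-to-noise.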 Particulars: higher = more signal.
The nature of experiment [8]: small-molecule microarray binders of probe aNog, primary screen, biochemical, biotinylated probe, 635/667 nm fluorescence (AID 1115).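 Also: probe is biotinylated aNog protein used at 0.15 µg/mL for 1 h at 4 C; z-score combines 667 nm fluorescence of each spot with its signal to noise.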 Particulars: higher = more signal.
Experiment [9] has as its target Torsin-1A-interacting protein 1 (Homo sapiens) (UniProt Q5JTV8). The experiment is described as follows: LAP1 binders from COS7 cell lysate, primary screen, small-molecule microarray, 635/667 nm fluorescence (AID 1116). As to conditions: COS7-hLAP1 lysate binding, 635 nm fluorescence, higher = more signal.
The target of experiment [10] is Alpha-bungarotoxin (Bungarus multicinctus) (UniProt P60615). The experiment is described as follows: alpha-bungarotoxin binders on microarray, profiling panel, artefact control for SMM control protein annotation, biochemical, small-molecule microarray, Alexa647 label, 635/667 nm fluorescence (AID 1117). As to conditions: alpha-BTX-A647 binding fluorescence, higher = more signal.
Sequence of Alpha-bungarotoxin (Bungarus multicinctus) (P60615 whole entry, looked up): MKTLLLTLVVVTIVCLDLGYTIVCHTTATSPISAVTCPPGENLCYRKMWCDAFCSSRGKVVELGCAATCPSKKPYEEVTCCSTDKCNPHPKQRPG

Sequence of Left-right determination factor 2 (Homo sapiens) (O00292 whole entry, looked up): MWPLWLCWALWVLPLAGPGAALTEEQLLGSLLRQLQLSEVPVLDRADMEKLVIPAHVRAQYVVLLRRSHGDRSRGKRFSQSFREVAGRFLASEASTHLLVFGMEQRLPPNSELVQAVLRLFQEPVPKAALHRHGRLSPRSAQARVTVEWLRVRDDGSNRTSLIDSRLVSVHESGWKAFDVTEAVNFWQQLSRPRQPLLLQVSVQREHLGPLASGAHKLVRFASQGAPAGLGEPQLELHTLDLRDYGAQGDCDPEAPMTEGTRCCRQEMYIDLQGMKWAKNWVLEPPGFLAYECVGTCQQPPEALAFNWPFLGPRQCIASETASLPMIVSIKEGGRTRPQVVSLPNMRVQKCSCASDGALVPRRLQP
Sequence of Torsin-1A-interacting protein 1 (Homo sapiens) (Q5JTV8 whole entry, looked up): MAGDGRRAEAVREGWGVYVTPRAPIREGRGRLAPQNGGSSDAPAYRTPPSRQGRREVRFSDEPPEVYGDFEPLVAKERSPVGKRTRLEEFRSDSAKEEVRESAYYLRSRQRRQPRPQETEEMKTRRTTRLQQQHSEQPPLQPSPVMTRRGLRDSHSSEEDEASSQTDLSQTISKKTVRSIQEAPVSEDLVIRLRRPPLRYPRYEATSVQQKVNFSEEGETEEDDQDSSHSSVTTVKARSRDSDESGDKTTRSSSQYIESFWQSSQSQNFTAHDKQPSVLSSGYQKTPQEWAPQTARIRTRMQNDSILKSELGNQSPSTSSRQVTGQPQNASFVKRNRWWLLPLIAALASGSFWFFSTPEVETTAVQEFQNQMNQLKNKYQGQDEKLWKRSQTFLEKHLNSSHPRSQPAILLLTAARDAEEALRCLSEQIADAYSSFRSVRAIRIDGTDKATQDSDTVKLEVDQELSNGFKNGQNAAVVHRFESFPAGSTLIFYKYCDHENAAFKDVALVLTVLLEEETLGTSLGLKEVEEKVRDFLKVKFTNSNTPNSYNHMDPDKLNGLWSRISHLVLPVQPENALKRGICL

For `COCCNC(=O)OCC1CCCC2(CC(OC(=O)NCCc3ccc(F)cc3)CC(CCC(=O)N[C@@H](C)C(=O)OC)O2)O1` (stereo not given in full), the composite z-score in [1] is 1.37; in [3], 1.02; in experiment [4], -0.104; in experiment [5] it was -0.685; in experiment [6], -0.0643; in experiment [7] it was -0.0035. Moreover, the figures for the composite z-score in experiment [8], in [9] and in experiment [10] were -0.0827, 0.0096 and 0.429, respectively. Also, the z-score in experiment [2] is -0.376.
Turning to `COCCOC(=O)N1C(=O)[C@@]2(c3cc(C#Cc4ccc(OC)cc4)ccc31)[C@H](c1ccc(O)cc1)N1[C@H](c3ccccc3)[C@H](c3ccccc3)OC(=O)[C@H]1[C@@H]2C(N)=O`, the composite z-score is 1.44 in experiment [1]; 0.599 in experiment [3]; 1.06 in [4]; -0.139 in experiment [5]; 0.0045 in experiment [6]; 0.149 in experiment [7]. In addition, the composite z-score in [8] is -0.694; in experiment [9], 0.743; in experiment [10], 1.16. Besides, the z-score in [2] is -2.02.
`O[C@@H](Cc1ccccc1)[C@H]1C2C=CCCC(c3ccccc3)=C2CN1Cc1cccc(Cl)c1` (stereo not given in full): the composite z-score in experiment [1] is 0.921; in experiment [3], 0.286; in experiment [4] it was -0.118; in experiment [5] it was -0.264; in [6], -0.157; in experiment [7], -0.0243. The composite z-score in [8] came out at 0.14; in experiment [9] it was 0.464; in experiment [10] it was 0.475. Also, the z-score in experiment [2] was -2.27.
On to `CC(=O)OC[C@H]1O[C@@H](ON=C(C)CCN2CCc3nc(-c4ccccc4)c(-c4ccccc4)cc3C2)[C@H](OC(C)=O)[C@@H](OC(C)=O)[C@@H]1OC(C)=O`, for which the composite z-score is 1.32 in experiment [1]; 0.687 in experiment [3]; 0.328 in experiment [4]; -0.697 in experiment [5]; 0.0215 in experiment [6]; -0.0362 in [7]. Moreover, the composite z-score was -0.295 in [8], 0.358 in [9] and 0.74 in experiment [10]. In [2], the z-score was -2.07.
In the case of `CO[C@H]1O[C@H](CO)[C@@H](OC(=O)Nc2ccc(C#N)cc2)[C@H](OC(=O)c2cc3ccccc3[nH]2)[C@H]1OC(=O)c1cc2ccccc2[nH]1`, the composite z-score in [1] is 1.33; in experiment [3], 0.339; in [4] it was 2.07; in experiment [5], 0.299; in experiment [6], -0.206; in experiment [7], -0.0769. The composite z-score came out at 0.569 in experiment [8], 2.09 in experiment [9] and 2.63 in experiment [10]. The z-score in [2] was -2.2.
As for `COC(=O)[C@@]1(Cc2ccccc2)[C@H]2c3cc(C(=O)N4CCCC4)n(Cc4ccccn4)c3C[C@H]2CN1C(=O)c1ccccc1`, the composite z-score in [1] worked out at 1.5; in experiment [3], 0.0043; in [4] it was 1.45; in [5], 0.053; in experiment [6], 0.752; in experiment [7] it was 0.894. Also, the composite z-score stood at 2.25 in [8], 2.42 in experiment [9] and 0.914 in experiment [10]. Also, the z-score in experiment [2] is -1.24.
In the case of `COc1ccc(CCNC(=O)[C@@H]2c3ccccc3C(=O)N(c3ccc(C)cn3)[C@H]2c2ccc(CO)cc2)cc1`, the composite z-score was -0.618 in [1]; -1.76 in experiment [3]; -0.822 in experiment [4]; -0.796 in experiment [5]; -0.242 in experiment [6]; -0.367 in experiment [7]. The composite z-score in [8] is -0.266; in experiment [9], 3.04; in [10], -0.955. Further, in experiment [2], the z-score was determined as 0.267.
For `NC(=O)NCC#Cc1ccc2c(c1)[C@]1(C(=O)N2)[C@H](c2ccc(O)cc2)N2[C@H](c3ccccc3)[C@H](c3ccccc3)OC(=O)[C@H]2[C@@H]1C(=O)N1CCCCCCC1`, the composite z-score in experiment [1] is 1.19; in [3], 0.258; in [4], 0.822; in [5] it was 0.675; in [6] it was 0.338; in experiment [7] it was 0.462. Also, the composite z-score in [8] was -0.623; in experiment [9], 2.42; in [10], 1.34. In addition, in experiment [2], the z-score is -0.421.
Take `COCCOC(=O)N1C(=O)[C@@]2(c3cc(C#Cc4ccc(OC)cc4)ccc31)[C@H](C(=O)N1CCN(c3ncccn3)CC1)[C@H]1C(=O)O[C@H](c3ccccc3)[C@H](c3ccccc3)N1[C@@H]2c1ccc(OCCO)cc1`: the composite z-score in [1] is 1.4; in [3] it was 0.64; in [4] it was 0.766; in experiment [5], 0.397; in experiment [6] it was 0.101; in experiment [7], -0.229. The values for the composite z-score in experiment [8], in experiment [9] and in experiment [10] were 1.26, -0.109 and 0.598, respectively. In experiment [2], the z-score was -1.56.
Take `O=C1[C@H]2[C@H]3[C@H](O)[C@H](O)CC(=NOCc4ccccc4)[C@H]3CC[C@H]2C(=O)N1C[C@@H]1CCCO1`: the composite z-score is 0.536 in experiment [1]; 0.873 in experiment [3]; 0.0951 in [4]; -0.223 in experiment [5]; -0.0685 in experiment [6]; -0.138 in experiment [7]. For the same molecule, the figures for the composite z-score in [8], in experiment [9] and in experiment [10] were 0.0715, 0.278 and 0.0902, respectively. This molecule also yielded a z-score in [2] of 0.188.
On to `CO[C@@H]1COC(=O)[C@H](C)NC(=O)[C@@H](C)COC(=O)CCC[C@H]1C`, for which the composite z-score is 0.379 in experiment [1]; 0.753 in experiment [3]; -0.485 in experiment [4]; -0.704 in experiment [5]; -0.101 in experiment [6]; -0.138 in experiment [7]. Moreover, the composite z-score was -0.169 in experiment [8], 0.268 in experiment [9] and -0.0916 in experiment [10]. Further, in experiment [2], the z-score is -1.33.
For the molecule `CC(C)NC(=O)[C@@]1(c2ccc([N+](=O)[O-])cc2)CC(=O)N(CC23CC4CC(CC(C4)C2)C3)[C@@H]1c1ccc(CO)cc1I`, the composite z-score in [1] is 1.36; in [3], 0.0161; in [4] it was 0.613; in experiment [5], 0.273; in experiment [6] it was -0.0107; in [7] it was 0.0796. For the same molecule, the composite z-score in [8] was -0.41; in experiment [9], 0.981; in [10], 0.442. The z-score in experiment [2] was -3.4.
Consider `CCN1C(=O)[C@H]2[C@H]3[C@H](O)[C@H](O)CC(=NOC(C)CN4CCCCc5nc(C)c(C)cc54)[C@@H]3CC[C@H]2C1=O` (stereo not given in full), for which the composite z-score was -0.504 in [1]; 0.905 in experiment [3]; -2.14 in [4]; -1.31 in [5]; -0.184 in experiment [6]; 0.0796 in [7]. Also, the composite z-score is -0.0489 in experiment [8], -0.401 in [9] and -0.294 in experiment [10]. Further, in experiment [2], the z-score was -1.17.
